Screening data (PubChem BioAssay)
TTR transcr act – TTR transcription activators in neuroblastoma reporter cells, primary screen, cell-based, luminescence, SH-SY5Y, TTR promoter Gaussia luciferase | activation, % at 16.7 µM | 92,000 compounds, 1.3% hits | AID 1117267, 2014 | 100% = recombinant luciferase protein wells;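 active = activation above the mean of all tested compounds plus 3 SD, cut at about 9.5% in these data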;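 also: cells exposed to compounds for one day before reading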
HuH7 TTR inh – TTR promoter reporter inhibitors in hepatoma cells, counter-screen for TTR transcription activator project, cell-based, luminescence, HuH7 hepatoma; inhibition, % at 16.7 µM; shares compounds with TTR transcr act; HuH7 TTR promoter-Gaussia luciferase reporter; 1,100 compounds, 4% hits;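 active = average inhibition above the solvent-only control wells' mean plus 3 SD, cut at about 15% in these data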;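 also: inhibitors lower well luminescence so higher value means more inhibition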
TTR act confirm – TTR transcription activators, retest, confirmation, cell-based, luminescence, SH-SY5Y, triplicate | shares compounds with TTR transcr act | SHSY5Y TTR promoter Gaussia luciferase; 100% = purified Lucia enzyme wells, no cells | activation, % at 16.7 µM | 1,100 tested, under 10 active;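 active = mean activation above a set limit taken from the earlier primary screen, cut at about 11% in these data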
Numbers stand for hits; – = inactive. The sample as a whole holds a higher share of hits than the screen did.

SMILES | TTR transcr act | others
COC(=O)CCN1CCC2CC1c1cc(N3CCCCC3)ccc12 (configuration not stated) | –
COc1ccc(S(=O)(=O)N2CCCCCC2)cc1C(=O)NCc1cccs1 | –
COc1ccccc1CNC(=O)N1CCN(S(=O)(=O)c2ccc(Cl)cc2)CC1 | 37.6 | HuH7 TTR inh=–;TTR act confirm=–
O=S1(=O)c2c(cccc2N2CCC[C@H]2CO)O[C@@H]2CCN1C2 | –
C#CCOCCOCCOCCNc1nc(N2CCN(C(=O)[C@H](CO)n3cc([C@@H](N)C(C)C)nn3)CC2)nc(N2CCN(C(=O)[C@H](CCCCN)n3cc([C@@H](N)[C@H](C)CC)nn3)CC2)n1 | 19 | HuH7 TTR inh=–;TTR act confirm=–
CCCCNC(=O)N1CCN(c2ccccc2OCC)CC1 | –
Cc1nc2sc(C(c3ccccc3)N3CC(C)OC(C)C3)c(O)n2n1 (configuration not stated) | –
CNc1nc(NC)c2cn[nH]c2n1 | –
COC(=O)c1ccc(NC(=O)CN2CCN(CCO)CC2)cc1 | –
CCOc1ccccc1N1CC(C(=O)Nc2cc(S(=O)(=O)N3CCOCC3)ccc2OC(C)C)CC1=O (configuration not stated) | –
c1ccc(Sc2ncnc3c2oc2ccccc23)nc1 | 18 | HuH7 TTR inh=20;TTR act confirm=–
CCC[C@H]1[C@@H](NC(=O)C(c2ccccc2)c2ccccc2)CC[C@@]23CCCN2C(=O)CCC[C@@H]13 | –
O=C(N/N=C/c1ccc([N+](=O)[O-])o1)C(=O)Nc1ccc(C(=O)O)cc1 | –
C/C=C/C(=O)OCC(=O)Nc1ccc(OC)c(OC)c1 | –
COc1ccccc1CC(NC(C)=O)C(=O)NC1CCN(C(=O)c2ccc([N+](=O)[O-])cc2)CC1 (configuration not stated) | 13 | HuH7 TTR inh=–;TTR act confirm=–
CCOC(=O)C1(C)CCCCCN1C(=O)c1ccco1 (configuration not stated) | –
CCN(C[C@H]1N[C@@](Cc2ccccc2)(C(=O)OC)[C@H]2C(=O)N(Cc3ccccc3)C(=O)[C@@H]12)C(=O)COC | –
COc1cccc(N2C(=O)C3NN=C(C(=O)CN4C(=O)c5ccccc5C4=O)C3C2=O)c1 (configuration not stated) | 18.1 | HuH7 TTR inh=–;TTR act confirm=–
Cc1cc(N2CCOCC2)n2ncc(-c3ccccc3Cl)c2n1 | –
O=[n+]1c2c(n([O-])c3c1CCCC3)CCCC2 | –
C[C@@H]1[C@@H](O)C[C@@]2(C[C@H](O)c3cc(Cl)ccc3O2)O[C@H]1c1ccccc1Cl | –
S=C1NCCN1CC1CCN(CCCC2CCCC2)CC1 | –
CC(C)N1CC(C(=O)Nc2ccc(Cl)c([N+](=O)[O-])c2)CC1=O (configuration not stated) | –
COc1ccc(C(=O)NCc2cccnc2)cc1OC | –
CN(Cc1ccccc1)C(=O)[C@@H]1CCCN1C(=O)[C@@H]1CCCN1C(=O)c1ccccc1 | –
SMILES | TTR transcr act | others
COc1ccc(N(C(=O)Cc2cccs2)C(C(=O)NC2CCCC2)c2ccncc2)cc1 (configuration not stated) | 18.3 | HuH7 TTR inh=–;TTR act confirm=–
O=C1CCCc2c1cc(C(=O)O)c(=O)n2-c1ccccc1 | –
COc1cccc2cc3c(nc12)C[C@@H]1CCCC(=O)N2CCC[C@@]12C3 | –
CCOC(=O)c1cccc(NC(=O)c2c(NCc3ccccc3)[nH]c(=O)[nH]c2=O)c1 | –
C[C@H](NC(=O)C[C@@H]1C=C[C@@H](NC(=O)CN2CCOCC2)[C@@H](CO)O1)c1ccccc1 | –
COc1ccc(-c2cc(=O)[nH]c(N3CCN(Cc4ccccc4)CC3)n2)cc1 | –
c1cc[n+](CCC[n+]2ccccc2)cc1 | –
O=C(Nc1ccc2oc(-c3ccncc3)nc2c1)c1ccc(Br)o1 | 10.2 | HuH7 TTR inh=–;TTR act confirm=–
N/C(=N\NS(=O)(=O)c1ccccc1Cl)c1ccccn1 | –
Nc1nc(Nc2ccccc2)nc(N2CCOCC2)c1[N+](=O)[O-] | –
COc1ccc(CCC(=O)NNC(=O)Nc2ccc(C(C)C)cc2)cc1 | –
CC1CCN(C(=O)Cn2c(=O)n(Cc3ccco3)c(=O)c3sccc32)CC1 | –
COC(=O)[C@]12C[C@H](CC(=O)NCCc3ccccc3OC)C(=O)N(Cc3ccccc3)C1=C[C@H](COCc1ccccc1)O[C@@H]2C | –
O=C(COC(=O)c1ccc(S(=O)(=O)N2CCOCC2)cc1)Nc1ccccc1OC(F)F | –
C[C@H]1CN([C@@H](C)CO)C(=O)CCCn2nncc2CO[C@@H]1CN(C)Cc1ccncc1 | –
Cn1c(=O)[nH]c(=O)c2c1[nH]c(=S)n2Cc1ccc(Cl)cc1 | –
CCOc1ncccc1C(=O)N(CCC(C)C)c1c(N)n(Cc2ccccc2)c(=O)[nH]c1=O | 17 | HuH7 TTR inh=–;TTR act confirm=–
COc1cc(/C=C(\C#N)C(=O)NC(C)C)cc(Cl)c1O | –
CCC(c1nnnn1Cc1ccco1)N(Cc1ccccc1OC)Cc1cc2cc(C)ccc2[nH]c1=O (configuration not stated) | –
O=C(O)CCCc1nc2ccccc2s1 | –
Oc1ccc(Nc2ncnc3c2oc2ccccc23)cc1 | –
COCCCNCCCCOc1ccccc1-c1ccccc1 | –
CC1=C(C(=O)Nc2ccccc2C)C(c2ccccc2)NC(=O)N1 (configuration not stated) | –
CCOC(=O)N1CCN(C(=O)COC(=O)c2ccc(N(C)C)cc2)CC1 | –
Cn1c(SCC(=O)N2CCCCCC2)nnc1-c1ccco1 | –
SMILES | TTR transcr act | others
O=C(COC(=O)c1cccnc1Cl)Nc1cccc(S(=O)(=O)N2CCOCC2)c1 | –
Cc1nc(NC(=O)COC(=O)c2cccs2)c(Cl)cc1Cl | –
COc1ccc2nc3c(c(-c4ccccc4)c2c1)CCC3 | –
CC(N=C1NS(=O)(=O)c2ccccc21)C(=O)NCc1ccc(F)cc1 (configuration not stated) | –
CCN(CC)CCNC(=O)C(=O)Nc1cc2c3c(c1)CCN3C(=O)CC2 | –
CCCCCCCNC(=O)C1(CC2CC(c3cccc(Br)c3)=NO2)CCN(C(=O)c2ccccc2)CC1 (configuration not stated) | 17 | HuH7 TTR inh=–;TTR act confirm=–
COc1ccccc1C1=NOC(Cn2c(=O)c3c(ncn3C)n(C)c2=O)C1 (configuration not stated) | 16 | HuH7 TTR inh=–;TTR act confirm=–
Clc1ccc(-c2cn(-c3ccc(Cl)cc3)c3[n+]2CCCCC3)cc1 | –
NC(N)=NS(=O)(=O)c1ccc(NC(=S)NC(=O)Cc2ccc(Cl)cc2)cc1 | –
Cc1ccccc1NC(=O)CCCSc1nc2ccccc2s1 | 12.5 | HuH7 TTR inh=–;TTR act confirm=–
Cc1ccc(S(=O)(=O)N(C)C[C@@H]2Oc3ccc(NC(=O)Cn4cnnn4)cc3C(=O)N([C@@H](C)CO)C[C@H]2C)cc1 | 21.4 | HuH7 TTR inh=–;TTR act confirm=–
Cc1cc(C(=O)O)c(C)n1Cc1ccncc1 | –
COc1ccc(NC(=O)C[C@H]2C(=O)N(Cc3ccccc3)C[C@@H]2CSC)cc1 | –
O=C(Nc1ccc2oc(-c3ccncc3)nc2c1)c1ccc2c(c1)OCCO2 | –
Cc1ccc(CS(=O)(=O)c2nsc(C)c2C#N)cc1 | 19 | HuH7 TTR inh=–;TTR act confirm=–
